# Bioassay records as filed in PubChem BioAssay.
# CYP2C9 inh: inhibitors of human CYP2C9; inhibition, % at 5 µM; AID 777; hit rate 20% among 96,000; CYP2C9 Supersomes, luciferin-H conversion, luminescence;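 active = blocking of liver enzyme CYP2C9 beyond about 50% at 5 µM, limit read from the data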
# Target sequence (P11712 whole entry, looked up): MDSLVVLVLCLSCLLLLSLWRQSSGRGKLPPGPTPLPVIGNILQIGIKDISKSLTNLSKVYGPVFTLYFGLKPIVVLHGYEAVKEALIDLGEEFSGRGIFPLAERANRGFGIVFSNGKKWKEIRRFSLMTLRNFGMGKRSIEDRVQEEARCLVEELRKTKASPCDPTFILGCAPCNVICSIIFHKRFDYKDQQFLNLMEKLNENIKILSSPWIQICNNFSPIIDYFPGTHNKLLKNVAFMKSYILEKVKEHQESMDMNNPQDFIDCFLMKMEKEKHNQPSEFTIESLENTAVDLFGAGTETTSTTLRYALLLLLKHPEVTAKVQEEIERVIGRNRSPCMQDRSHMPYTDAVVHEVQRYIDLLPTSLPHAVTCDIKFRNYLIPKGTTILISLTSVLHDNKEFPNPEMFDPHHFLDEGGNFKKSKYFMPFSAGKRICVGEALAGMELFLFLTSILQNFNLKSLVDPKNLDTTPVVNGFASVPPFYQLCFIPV
# D1 mod: allosterically modulates the human D1 dopamine receptor; P21728; HEK293 D1, CRE-luciferase, dopamine EC30 potentiation; actives deviate in either direction; B-score at 10 µM; hit rate 5.9% among 58,000;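 active = luminescence count or its row- and column-corrected plate score outside the 99.7% band of the plate's sample wells, on either side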
# CYP2C19 inhib: human CYP2C19 inhibition; P33261; hit rate 21% among 96,000; inhibition, % at 5 µM; AID 778; CYP2C19 Supersomes, luciferin-H EGE luminescence, 30 min;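 active = CYP2C19 inhibition above a set limit at 5 µM in the primary screen, cut at about 50% in these data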;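 also: plate controls were negative control wells for no effect and 2.5 mM tranylcypromine positive control for full effect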
# CYP2C19 activ: activators of human cytochrome P450 2C19. P33261. recombinant CYP2C19, luciferin-H EGE luminescence; stronger effect = higher value; 0 = fully inhibited enzyme, 1 = untreated enzyme. activation factor at 5 µM. 96,000 tested, under 10 active. AID 1025;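 active = activation factor of at least 2 at 5 µM in the primary screen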;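 also: 0 = wells with 2.5 mM tranylcypromine and 1 = vehicle-only wells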
# DAT uptake mod: changed human dopamine transporter uptake under cocaine IC80; Q01959; LLC-PK1 hDAT cells, [14C]-dopamine uptake with cocaine IC80; actives deviate in either direction; B-score at 10 µM; hit rate 1.3% among 110,000;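 active = Z score or B-score, a plate-position-corrected score, falls beyond the plate's 99.7% confidence bounds, in either direction; inactive = both scores lie inside the 99.7% bounds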;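 also: scored against the spread of the other compound wells on the same plate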
# CYP2C9 activ: increases human cytochrome P450 2C9 activity; recombinant CYP2C9, luciferin-H conversion, luminescence; stronger effect = higher value; factor 1 = untreated enzyme, 0 = blocked; activation factor at 5 µM; hit rate 1.4% among 96,000;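 active = activation factor of 2 or more for CYP2C9 at a 5 µM dose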;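 also: 0 = sulfaphenazole-blocked wells and 1 = vehicle-only wells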
# Active calls of the source: *; / = no result given. Compounds with a hit are over-represented: about 28% of the library has one in this group of screens.
SMILES,CYP2C9 inh,D1 mod,CYP2C19 inhib,CYP2C19 activ,DAT uptake mod,CYP2C9 activ
CCOC(=O)c1ccc2nc(C)c3c(c2c1)OC(C)C3 (stereo not drawn),12,-2.7*,13,0.9,0.17,0.9
c1coc(-c2nnc3sc(C4CCCCC4)nn23)c1,4,/,5,1,-0.15,1
CC(=O)Nc1sc(NC(=O)c2ccc(C)cc2)nc1-c1cccs1,/,/,/,/,-2.7*,/
COc1cccc(CNCCc2c[nH]c3ccccc23)c1OCc1ccc(F)cc1,8,/,27,0.7,0.88,0.9
CCSc1nnc(NC(=O)c2cc(C)on2)s1,58*,0.71,1,1,0.87,0.4
CCCCCC(C)n1[nH]c(=O)c2c(C)cc(C)nc21 (stereo not drawn),66*,1.7,98*,0,-1.5,0.3
Cc1ccc(/C=C/C(=O)O)cc1S(=O)(=O)NCCO,-13,/,42,0.6,-0.73,1.1
CCOC(=O)Cc1csc(NC(=O)CSc2nnc(-c3ccc(OC)cc3)n2C)n1,59*,0.39,30,0.7,-0.81,0.4
CC(C)(C)c1cc(NC(=O)COc2ccc(Br)cc2)n(-c2ccccc2)n1,-8,/,36,0.6,0.29,1.1
COc1c(-c2ccc(O)c(O)c2)oc2cc(O)cc(O)c2c1=O,/,/,/,/,-0.0037,/
CC(=O)c1c(C)n(CCO)c2ccc(O)cc12,-15,/,4,1,1.3,1.1
O=C(/C=C/c1cccs1)N1CCC2(CC1)Oc1ccc(Cl)cc1C(=O)C21CC(c2ccccc2)=NO1 (stereo not drawn),/,/,/,/,0.012,/
O=C(c1noc2c1CCCCC2)N1CCN(C(c2ccccc2)c2ccccc2)CC1,/,-0.023,/,/,/,/
COc1ccc(OC)c(C(=O)c2oc3ccccc3c2NC(C)=O)c1,49,3.8,98*,0,0.11,0.5
CC(C)COC(=O)C(C#N)c1nc2ccccc2nc1N1CCN(Cc2ccc3c(c2)OCO3)CC1 (stereo not drawn),79*,-1.9,49,0.5,1.5,0.2
COc1ccc(-c2nc(CC(=O)O)cs2)cc1,-4,/,-15,1.1,-0.34,1
O=C(COC(=O)C1CC1)NCc1ccccc1Cl,18,/,70*,0.3,-2.4,0.8
CCN(CC)S(=O)(=O)c1ccc(C2CNC(=O)C2)cc1 (stereo not drawn),10,-0.35,-19,1.2,-0.25,0.9
COC(=O)CSc1nnc(-c2ccncc2)o1,-12,0.029,3,1,0.036,1.1
CN(c1ccccc1)C(c1ccc(F)cc1)c1nnnn1C1CCCC1 (stereo not drawn),82*,-0.0039,90*,0.1,-0.0018,0.2
O=C(N/N=C/c1cccc([N+](=O)[O-])c1)c1ccc2nc[nH]c2c1,51*,/,24,0.8,-0.92,0.5
CCCSc1nc2c(c(=O)[nH]c(=O)n2C)n1Cc1ccc(C)cc1,1,-0.068,0,1,0.17,1
O=C(NCCO)c1ccc2[nH]c3ccccc3c2c1,16,/,91*,0.1,-0.12,0.8
COc1ccc(Sc2cc(C(F)(F)F)nc(-c3ccccn3)n2)cc1,66*,/,40,0.6,-1.3,0.3
CCC(CC)C(=O)Nc1cccc(C(=O)NCCc2ccc(S(N)(=O)=O)cc2)c1,90*,/,78*,0.2,-0.018,0.1
SMILES,CYP2C9 inh,D1 mod,CYP2C19 inhib,CYP2C19 activ,DAT uptake mod,CYP2C9 activ
COCC(C)NC(=O)c1noc2c1CCc1cc(OC)ccc1-2 (stereo not drawn),-36,-0.4,2,1,-0.96,1.4
CC(C)C(=O)Nc1ccc(NC(=O)c2cccnc2)cn1,-23,/,18,0.8,-0.26,1.2
CCCCSc1nnc(CSc2nc3nc(C)cc(C)n3n2)o1,6,/,40,0.6,-0.79,0.9
Cc1noc(C)c1C(=O)OCC(=O)c1ccc[nH]1,85*,0.36,48,0.5,-1,0.2
CC1CCc2nc(NC(=O)c3ccco3)sc2C1 (stereo not drawn),56*,-7.5*,66*,0.3,0.64,0.4
CCOC(=O)C1CN(S(=O)(=O)c2ccccc2)CCN1S(=O)(=O)c1ccccc1 (stereo not drawn),70*,/,94*,0.1,0.75,0.3
COc1ccc(OC)c(NC(=O)Cc2coc3ccc4ccccc4c23)c1,26,/,96*,0,-0.55,0.7
O=C(NCc1nc2ccccc2[nH]1)C1=C[C@H](c2ccc3c(c2)OCO3)C[C@H](OCCCCO)O1,/,/,/,/,0.7,/
O=C1OC(C(=O)O)Cc2ccccc21 (stereo not drawn),/,/,/,/,-0.81,/
CCOC(=O)C1=C(Cn2cnc3ccccc32)NC(=O)NC1c1ccc(OC)cc1 (stereo not drawn),67*,/,54*,0.5,1.8,0.3
COc1ccc(CN2CCN(C(c3ccc(F)cc3)c3ccc(F)cc3)CC2)c(OC)c1OC,/,/,/,/,0.045,/
FC(F)(F)c1nc(Oc2ccccc2)c2ccccc2n1,33,/,38,0.6,-0.083,0.7
Cn1ccnc1SCC(=O)N(C1CCCCC1)C1CCCCC1,16,0.2,20,0.8,-0.7,0.8
O=C(NCc1ccccc1)c1ccc2c(c1)C(=O)N(Cc1ccncc1)C2=O,90*,/,71*,0.3,-0.84,0.1
CS(=O)(=O)N(CC(=O)N1CCCC1)c1cccc(Cl)c1Cl,2,-0.4,15,0.9,0.21,1
O=C(CN(Cc1ccccc1)C(=O)CCC(=O)Nc1nccs1)NCc1ccco1,26,-0.12,61*,0.4,-0.25,0.7
CCOC(=O)Cn1c(-c2cccnc2Cl)nc2cc(Cl)c(Cl)cc21,24,/,10,0.9,0.032,0.8
COCCn1c(SCc2cnc(-c3ccccc3)s2)nnc1-c1ccncc1,32,0.057,82*,0.2,0.94,0.7
CCOC(=O)CSC1=C(C#N)C(=O)NC(c2ccc(OC)c(OC)c2)S1 (stereo not drawn),40,2.5,9,0.9,-0.14,0.6
COCC(=O)NC(C)c1nc2ccccc2[nH]1 (stereo not drawn),-18,-0.29,-10,1.1,-0.25,1.2
CC1=C(C(N)=O)C(c2ccccc2F)NC(=O)N1 (stereo not drawn),53*,/,-4,1,-0.22,0.5
CCN(CC)CCCN1C(=O)C(=O)/C(=C(/O)c2ccc3c(c2)OCCO3)C1c1ccc(C)o1 (stereo not drawn),-1,2.3*,4,1,/,1
O=C(Nc1ccc(S(=O)(=O)NCCc2ccccc2)cc1)c1ccc(Br)o1,4,-1.1,-11,1.1,0.42,1
Cc1ccc2nc(SCc3nc4c(cnn4-c4ccccc4)c(=O)[nH]3)[nH]c2c1,8,/,0,1,/,0.9
CC(C)c1nc2cc3ccccc3cc2[nH]1,13,-2.6,12,0.9,0.27,0.9
COc1ccccc1-n1cnnc1SCC(=O)c1cc(C)n(Cc2cccs2)c1C,89*,0.21,98*,0,0.085,0.1
CCOC(=O)N1CCC(NC(=O)c2sc(-n3cccc3)nc2C)CC1,-69,1.8,0,1,0.57,1.7
Cc1nnc2n(Cc3ccccc3)c(=O)c3c4c(sc3n12)CN(Cc1ccccc1)CC4,8,0.7,6,0.9,/,0.9
O=C(Nc1nnc(-c2ccccc2Cl)o1)c1ccco1,93*,-1.7,10,0.9,1.6,0.1
